Screening results from PubChem.
LDHA block – inhibitors of human lactate dehydrogenase A; AID 1347041; activity change, % (values are at about 110 or 230 µM); P00338; 0.15% of 480,000 active; purified LDHA, NADH/diaphorase-resazurin fluorescence; active compounds read low; in the data active = activity change below about -30%; inconclusive = mostly about -25% to -30%;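 note: plate controls were DMSO wells for no effect and wells without enzyme for full effect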
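Human LDH5 (2 nM) was incubated with 0.06 mM NADH and 0.2 mM pyruvate for 5 min at room temperature in Tris pH 7.4. Remaining NADH was coupled through diaphorase/resazurin, and resorufin fluorescence was read at 0 and 20 min.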
RORgamma inh – inhibitors of mouse ROR gamma transcriptional activity. Drosophila S2 Gal4-RORgamma UAS-luciferase reporter, 20 h. Potency, µM (highest dose often 53.6 µM), without a hit: at the top dose activity change, negative = inhibition, hits mostly inhibitors. 5.4% of 310,000 active. P51450; note: potency is the fitted concentration of half-maximal effect; nearly all actives have a fitted effect of over 60% in size
Target sequence (P51450 whole entry, looked up, the tested form may be a part): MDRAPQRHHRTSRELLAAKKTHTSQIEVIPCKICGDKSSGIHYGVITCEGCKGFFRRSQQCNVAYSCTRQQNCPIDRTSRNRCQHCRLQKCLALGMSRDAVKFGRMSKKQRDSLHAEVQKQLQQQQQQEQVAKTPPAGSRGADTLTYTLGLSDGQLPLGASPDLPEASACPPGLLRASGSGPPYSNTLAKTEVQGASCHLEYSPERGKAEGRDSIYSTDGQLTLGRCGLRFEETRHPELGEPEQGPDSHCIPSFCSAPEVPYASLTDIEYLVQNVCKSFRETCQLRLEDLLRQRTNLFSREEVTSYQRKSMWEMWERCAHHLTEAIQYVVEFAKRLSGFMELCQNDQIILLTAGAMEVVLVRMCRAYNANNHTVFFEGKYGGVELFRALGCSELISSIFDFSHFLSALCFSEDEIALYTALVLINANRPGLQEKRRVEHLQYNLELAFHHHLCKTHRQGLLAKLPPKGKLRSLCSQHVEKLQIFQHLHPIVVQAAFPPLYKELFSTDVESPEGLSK
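Drosophila S2 cells stably expressing Gal4-DBD/mouse RORγ fusion under metallothionein promoter plus UAS-luciferase; compound 1 h, then 700 uM CuSO4 induction for 20 h at ambient temperature; inhibition read as reduced luminescence.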
VP16 counter – Gal4-VP16 reporter inhibition counter-screen; 3.5% of 310,000 active; AID 2546; Potency, µM (top dose mostly 53.6 µM), inactives show at the highest dose activity, negative = inhibition, actives largely listed as inhibitors; Drosophila S2 Gal4-VP16 UAS-luciferase, luminescence, 20 h;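 note: Gal4-VP16 expression switched on by copper sulfate through the metallothionein promoter; potency is the fitted concentration of half-maximal effect; nearly all actives have a fitted effect of over 50% in size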
TDP1 cell noCPT – qHTS for Inhibitors of human tyrosyl-DNA phosphodiesterase 1 (TDP1): qHTS in cells in absence of CPT | DT40 Tdp1-/- hTDP1 cells, no CPT, ATP luminescence, 48 h | Potency, µM (highest dose often 46.2 µM), without a hit: top-dose activity change, negative = growth inhibition, most hits filed as inhibitors | 15% of 420,000 active; note: potency is the fitted concentration of half-maximal effect; nearly all actives have a fitted effect of over 55% in size
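Compound effects on proliferation are scored in DT40 Tdp1-/-;hTDP1 cells in the absence of CPT. ATP levels (CellTiter-Glo luminescence) are recorded after a ≥48 hr, 37 °C incubation.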
IL-1B inflam inh – inflammasome signaling inhibition, IL-1 beta readout. activity change, % at 57.5 µM. 4.7% of 360,000 active. THP-1 LPS/ATP IL-1B secretion, AlphaLISA, 16 h; active compounds read low; in the data active = activity change below about -50%; inconclusive = mostly about -30% to -49%
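Secreted IL-1B measured by AlphaLISA bead assay after 16 h compound exposure of THP-1 cells; compounds (final up to 57.5 uM) added 1 h before LPS (250 ng/mL) and ATP (1.25 mM) stimulation; lower signal means less secretion.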
DT40 TDP1 CPT – growth inhibition of DT40 Tdp1-/-;hTDP1 cells with camptothecin (screen for TDP1 inhibitors). chicken DT40 Tdp1-/-;hTDP1 cells + 20 nM CPT, ATP luminescence, 48 h. Potency, µM (top dose mostly 46.2 µM), for inactives: top-dose activity change, negative = growth inhibition, most hits filed as inhibitors. 12% of 420,000 active; note: potency is the fitted concentration of half-maximal effect; nearly all actives have a fitted effect of over 55% in size
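Chicken DT40 Tdp1-/- cells stably complemented with human TDP1 were seeded at 400 cells/well in medium containing 20 nM camptothecin, exposed to pin-transferred compounds, and grown at 37 °C for at least 48 hr. Viability was read as ATP luminescence.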
Active calls of the source: *; ? = inconclusive; / = not tested or not shown; [ ] = remark or other dose. An excerpt weighted towards active compounds, which were near 18% of everything screened. Unless noted, calls come from the whole dose curve; as a rule, active = well fitted curve in the direction sought with a large enough effect; inconclusive = small, poorly fitted or top-dose-only effect, or another doubt; inactive = no such curve, though single readings can be large; an effect the other way counts as inactive or inconclusive. Unless noted, % is set by controls: 0 for no effect and ±100 for the full control effect.

SMILES	LDHA block	RORgamma inh	VP16 counter	TDP1 cell noCPT	IL-1B inflam inh	DT40 TDP1 CPT
N#Cc1nc(-c2ccc([N+](=O)[O-])cc2)oc1NC1CCCCC1	1.4	/	/	/	/	/
CN(CC(=O)Nc1cccc(F)c1)C(=O)c1cc([N+](=O)[O-])ccc1N1CCCCC1	3.3	/	/	29.1µM*	14.9	?
Cc1cc(N2CCN(c3ncccn3)CC2)nc2c(C)cccc12	-4.5	13.0%	4.0%	14.6µM*	39.9	?
CCc1nn2c(=O)cc(CNc3cccc(C(C)=O)c3)nc2s1	-1.6	/	/	/	/	/
Cc1ccc(C)c(N(C(=O)c2snc(C(N)=O)c2N)C(C(=O)NCC2CCCO2)c2ccc(C)o2)c1 (stereo not drawn)	5.6	-1.5%	-1.9%	10.3µM*	-3.1	16.4µM*
C#CCOCCOCCOCCNc1nc(N2CCN(C(=O)CCCCCCCCCCNC(=O)Cn3cc(C[C@@H](C)O)nn3)CC2)nc(N2CCN(C(=O)CCCCCCCCCCNC(=O)[C@@H](CCSC)n3cc(CCO)nn3)CC2)n1	-0.1	/	/	10.3µM*	1.7	?
Cc1nc(CN2CCN(C(=O)NC(C)Cc3ccco3)CC2)cs1 (stereo not drawn)	11.2	/	/	/	/	/
N#CCc1c(C#N)c(N)nc(N2CCN(S(=O)(=O)c3ccccc3)CC2)c1C#N	-0.9	?	-2.8%	16.4µM*	-18.0	8.2µM*
COCC1CCCN(Cc2nc(C(c3ccccc3)c3ccccc3)no2)C1 (stereo not drawn)	-6.3	?	?	18.4µM*	-4.2	?
CCc1ccc(C(=O)COC(=O)/C(=C\c2ccccc2)NC(C)=O)cc1	-12.2	/	/	/	/	/
COc1ccc(C)cc1NC(=O)C(=O)NCCc1csc2nc(-c3ccccc3C)nn12	-10.3	/	/	/	/	/
COCCNC(=O)C(c1ccccc1)N(CCOC)C(=O)Cn1nnc2ccccc21 (stereo not drawn)	-3.9	22.7%	0.2%	-12.3%	28.0	-6.6%
CCOC(=O)c1c(NC(=S)NCC2CCCO2)sc(C)c1C (stereo not drawn)	-4.8	1.58µM*	4.47µM*	?	39.3	-21.6%
CCOC(=O)c1cccc(NS(=O)(=O)c2cc(-c3cnc(C4CC4)o3)ccc2C)c1	-0.2	/	/	2.06µM*	/	2.59µM*
CCCc1cc(=O)oc2c(C)c(OC(C)C(=O)NCCCn3ccnc3)ccc12 (stereo not drawn)	-33.2*	/	/	/	/	/
Cc1cc(NC2CCCCC2)c2ccccc2n1	-3.8	/	/	/	/	/
CC(/C=C/c1ccc(C)o1)=C\C(=O)O	6.4	20µM*	?	18.4µM*	-18.4	11.6µM*
CC1(C)Cc2c(sc3c2c2nc(Cc4ccccc4)nn2c(=O)n3CC(=O)c2ccccc2)CO1	-17.3	/	/	/	/	/
COc1cc(-c2ccc(C)cc2)nc2ccc(C(=O)NCC(C)O)cc12 (stereo not drawn)	-2.5	/	/	/	/	/
CSc1ccc(/C=N/NC(=O)c2ccccc2F)cc1	-10.6	/	/	/	/	/
COc1cccc(C(=O)C2CCCN(Cc3cccc(-n4nc(C)cc4C)c3)C2)c1 (stereo not drawn)	-3.6	-13.0%	-6.9%	?	15.6	?
CNC(=O)c1ccc(CN(C(=O)Cc2ccc(C)s2)C2CC2)cc1	-1.3	/	/	/	/	/
Cc1cc(C)c(OCC(=O)Nc2nc3ccccc3[nH]2)c(C)c1	-1.1	11.2µM*	-27.1%	-3.1%	-12.9	6.4%
Cc1nc2sccn2c1CN1CCOc2ccc(CN3CCN(c4ccc(F)cc4)CC3)cc2C1	/	/	/	2.59µM*	/	2.91µM*
OC(C#CC(O)(c1ccccc1)c1ccccc1)c1ccc(F)cc1 (stereo not drawn)	2.5	/	/	/	/	/
SMILES	LDHA block	RORgamma inh	VP16 counter	TDP1 cell noCPT	IL-1B inflam inh	DT40 TDP1 CPT
Cc1ccccc1CCN(C(=O)Cn1nnc2ccccc21)C(C(=O)NC(C)(C)C)c1ccsc1 (stereo not drawn)	-0.5	?	-4.2%[0.365 µM]	25.9µM*	2.9	18.4µM*
CN(Cc1cc(Br)cc(Br)c1N)C1CCCCC1	/	?	-2.5%	9.44µM*	/	?
COc1cc(OC)cc(-c2cc3nc4c(c(N5CCN(c6ncccn6)CC5)n3n2)CCCC4)c1	-3.9	19.5%	1.1%	23.1µM*	-10.8	?
COCCNc1oc(-c2ccc(S(=O)(=O)N3CCCCCC3)cc2)nc1C#N	2.9	/	/	/	/	/
CCN1CCCc2cc(CN(CCN3CCOCC3)C(=S)Nc3ccc(OC)cc3)ccc21	4.0	?	0.3%[10 µM]	-15.0%	-9.9	-17.3%
N#Cc1cc2c(nc1SCC(=O)Nc1cccc(Cl)c1)CCCC2	-0.5	/	/	/	/	/
O=C1ON=C(c2ccccc2)/C1=C/c1ccco1	2.8	7.6%	-0.5%	?	19.0	?
CCN(CC)C(=O)COc1ccc(Br)cc1Cl	-5.7	-21.9%	25.5%	-25.9%	31.1	-6.3%
N#C/C(=C/c1ccc(CNC(=O)C(=O)Nc2cc(Cl)cc(Cl)c2)o1)C(=O)NCc1cccnc1	-3.3	12.0%[10 µM]	5.8%	?	10.2	?
O=[N+]([O-])c1ccc(O)c(C2=NNC(c3ccccc3F)C2)c1 (stereo not drawn)	1.4	6.31µM*	?	16.4µM*	-57.6*	23.1µM*
CC1(c2ccccc2)C=C(c2ccccc2)Oc2ccccc21 (stereo not drawn)	2.5	/	/	/	/	/
Cc1cc(C)cc(OCC(=O)NCC(c2ccc(Cl)cc2)N2CCCCC2)c1 (stereo not drawn)	4.6	/	/	16.4µM*	/	20.6µM*
Cc1ccc2c(c1)nnn2C1CCN(CC(=O)N2CCN(c3ccc(F)cc3)CC2)CC1	0.7	44.7%	7.4%	25.9µM*	-5.3	16.4µM*
CS(=O)(=O)N1CCc2cc(S(=O)(=O)Nc3ccc4c(c3)OCCO4)ccc21	3.0	?	17.8µM*	8.2µM*	-21.6	11.6µM*
CC1Cc2cc(S(=O)(=O)N3CCN(c4ccccc4F)CC3)ccc2N1C(=O)C1CCC1 (stereo not drawn)	0.4	/	/	-13.4%	/	?
CC(/C=C1\SC(=Nc2cccnc2)NC1=O)=C\c1ccccc1	-0.4	11.5%	2.2%	2.91µM*	-12.2	4.11µM*
Cc1ccc(CC(=O)Nc2ccc(S(=O)(=O)N3CCOCC3)cc2)cc1	-8.5	15.0%	0.0%	-15.3%	12.7	-7.8%
CN(Cc1ccc(O)cc1)C1CCCCC1	-0.6	6.7%	-3.9%	-9.7%	0.0	-13.9%
COc1cccc(-c2cccc(NC(=O)C3CCN(Cc4ccc(C)o4)CC3)c2)c1	-2.2	26.0%	-1.4%	?	-1.5	-0.3%
CC1=C(C(=O)OC(C)(C)C)C(/C(Cl)=C/c2ccccc2)NC(=O)N1 (stereo not drawn)	0.8	/	/	/	/	/
CCOC(=O)N1CCN(C(=O)CSc2nnc(-c3cccc(OC)c3)o2)CC1	-5.6	-14.2%	0.8%	23.1µM*	5.2	16.4µM*
NC(=S)N/N=C/c1c(O)c(Br)cc2oc3c(c12)CCCC3	-4.7	7.94µM*	?	5.17µM*	21.1	5.17µM*
CN(C)c1cccc2c1c(NC(=O)Nc1ccc(F)cc1F)nn2C	6.3	-3.0%	6.8%	?	-53.0*	?
Cc1csc(N2N=C(c3ccccc3)CC2c2ccc(Cl)cc2)n1 (stereo not drawn)	-13.7	/	/	/	/	/
COc1ccc(C(=O)NCC(c2cccnc2)N2CCN(c3ccccc3OC)CC2)cc1 (stereo not drawn)	-8.6	/	/	11.6µM*	/	18.4µM*
